# Hits are enriched below; roughly 2.1% of the tested compounds scored in any of these assays.
# aSyn rescue – alpha-synuclein toxicity inhibition in yeast | Yeast expressing alpha-synuclein, growth rescue, BacTiter-Glo, 24 h | AID 652106 | Potency, µM (highest dose often 46.1 µM), for inactives: at the highest dose growth rescue (activation), hits mostly activators | hit rate 0.14% among 370,000; also: % of control where 0% means no effect; nearly all actives have a fitted effect of over 65% in size
#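 Galactose-induced alpha-syn yeast (OD600=0.02, raffinose-pregrown) + pinned cpd, 24 hr, 30 deg C; growth by BacTiter-Glo luminescence. Growth restoration scores as activation.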
# FUS yeast rescue – rescues growth of FUS-expressing yeast | S. cerevisiae FUS-expressing, growth rescue, OD600, 24 h | Potency, µM (series often up to 76.6 µM), hits mostly activators | hit rate 0.24% among 390,000 | AID 1347120;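 also: plate controls were DMSO vehicle for no effect and reference control for full effect; nearly all actives have a fitted effect of over 55% in size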
#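 Restored growth of FUS-toxic S. cerevisiae, read as 600 nm absorbance after 24 h at 30C in galactose medium (starting OD 0.005). Controls CP55940 and DMSO.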
# Abeta rescue – compounds reversing amyloid beta toxicity in yeast. yeast expressing A-beta42, growth rescue, OD600, 48 h; response scale: 0% DMSO, 100% iron-clioquinol control. Potency, µM (titrated, usually from 46.1 µM), most hits filed as activators. hit rate 0.063% among 410,000. AID 1347071; also: nearly all actives have a fitted effect of over 55% in size
#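 Yeast growth medium received pinned compounds, then yeast cells expressing toxic A-beta were added; plates incubated at 30 C for 48 hr. Growth read as absorbance at 600 nm, normalized to DMSO and equimolar FeCl3 plus clioquinol controls.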
# TDP-43 yeast inh – TDP-43 toxicity inhibition in yeast; Potency, µM (doses to about 46.1 µM), for inactives: at the highest dose growth rescue (activation), hits mostly activators; TDP-43 expressing yeast growth rescue, BacTiter-Glo, 24 h; hit rate 1.8% among 410,000; also: % of control where 0% means no effect; nearly all actives have a fitted effect of over 50% in size
#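 Cell-based yeast growth screen: TDP-43 expression induced in galactose, inoculum OD600=0.02 after raffinose pregrowth to mid-log. Read-out BacTiter-Glo luminescence at 24 hr, 30 deg C; inhibition of toxicity seen as signal increase.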
# Numbers without * were called inactive; i = inactive; ? = inconclusive; / = no result shown; [ ] = remark or other dose. Calls follow the shape of the dose curve; as a rule, active = well fitted curve in the direction sought with a large enough effect; inconclusive = small, poorly fitted or top-dose-only effect, or another doubt; inactive = no such curve, though single readings can be large; an effect the other way counts as inactive or inconclusive. Potency is read from the fitted curve at half-maximal effect.
SMILES,aSyn rescue,FUS yeast rescue,Abeta rescue,TDP-43 yeast inh
CCc1ccc(CN(C)C(=O)CCc2nc3ccccc3n(-c3ccc(OC)cc3)c2=O)cc1,20%,?,i,18µM*
O=C(Nc1cccn(Cc2c(Cl)cccc2Cl)c1=O)C1CC1,-15%,i,i,?
O=C(c1cnn(-c2ccccc2)c1)c1cc(Br)ccc1O,-2%,/,i,5%
N/C(=N\OC(=O)CCCOc1ccc(Cl)cc1Cl)c1ccncc1,21%,i,i,?
COc1ccc(CN2C(=O)N(c3ccccc3)C(=O)C2c2ccccc2)cc1COc1ccc(NC(C)=O)cc1 (configuration not stated),0%,/,/,/
O=C(NCC(c1ccco1)S(=O)(=O)c1ccc(Cl)cc1)c1ccc(C(F)(F)F)cc1 (configuration not stated),/,i,i,16µM*
COC(=O)C1=C(C)N(Cc2ccccc2)C(=S)N[C@H]1c1ccccc1,21%,i,i,13µM*
O=C(NNC(=S)Nc1ccc(Cl)c(Cl)c1)c1ccccn1,10µM*,i,i,16%
O=C(Cc1c(F)c(F)c(F)c(F)c1F)Nc1nc(-c2ccccc2)cs1,-9%,i,i,20µM*
COc1cc(N2C(=O)C=CC2=O)ccc1N1C(=O)C=CC1=O,15%,/,i,20µM*
Cc1ccc(S(=O)(=O)NCC2CN(S(=O)(=O)c3ccc(C)cc3)c3ccccc3C(=O)N2c2ccc(F)cc2)cc1 (configuration not stated),/,18µM*,/,/
N/C(=N\OC(=O)c1cccc2ccccc12)c1cccnc1,-5%,i,i,20µM*
CCOc1ccc(N=Nc2ccc(O)c3ncccc23)cc1,13µM*,i,?,?
Cc1ccccc1-c1nc(CS(=O)(=O)CC(=O)N2CCN(c3ccccc3)CC2)c(C)o1,/,i,i,13µM*
O=C(Nc1ccc(F)c(Cl)c1)C1Cc2c(-c3ccc(Cl)cc3)ccnc2O1 (configuration not stated),?,?,i,35µM*
O=C1c2ccccc2C(=O)N1c1ccccn1,-1%,/,/,/
C=CCSc1nnc(CCCCCN2C(=O)c3cccc4cccc(c34)C2=O)o1,-9%,i,i,22µM*
CCOC(=O)CC[C@@H]1CC[C@]2(CCCN(C(=O)C3CCCC3)C2)O1,/,i,/,/
C#CCOc1c(Cl)cc(/C=C2/C(=O)ON=C2C)cc1OC,-9%,i,i,16µM*
CC(C)c1cc(-c2nc(-c3ccc(Br)cc3)no2)n[nH]1,/,i,i,?
O=S(=O)(c1cccnc1)N1CCN(c2nc(-c3cccs3)nc3ccccc23)CC1,0%,/,/,/
CCOC(=O)c1ccc(NC(=O)c2nc[nH]c2C(=O)NCC(=O)OC(C)(C)C)cc1,10%,?,?,22µM*
COC(=O)[C@]12CCCCC=C1N(Cc1ccc(Cl)cc1Cl)C(=O)[C@H](CC(=O)N1CCOCC1)C2,29%,?,i,18µM*
CC[C@@]1(c2ccccc2)C(=O)N(C(=O)OC)N1C(=O)OC,0%,i,i,3%
CC(C)(C)OC(=O)NCc1ccc(NC(=O)c2nc[nH]c2C(=O)NCCCNC(=O)c2[nH]cnc2C(=O)Nc2ccc(CNC(=O)OC(C)(C)C)cc2)cc1,4%,i,i,9%
SMILES,aSyn rescue,FUS yeast rescue,Abeta rescue,TDP-43 yeast inh
CC(=O)c1sc(Nc2ccc(Oc3ccccc3)cc2)nc1C,-6%,i,i,35µM*
CC(=O)Nc1ccc(NC(=O)COC(=O)c2cc([N+](=O)[O-])ccc2N2CCOCC2)cc1,-1%,/,i,0%
CCCNC(=O)N(C)C[C@@H]1Oc2cc(C#C[C@H](C)O)ccc2S(=O)(=O)N([C@H](C)CO)C[C@H]1C,5µM*,i,i,6%
Cc1ccccc1CNC(=O)c1cc2ccccc2o1,0%,i,i,?
CC(C)(C)OC(=O)NCCCC[C@H](NC(=O)c1[nH]cnc1C(=O)Nc1ccccc1)C(=O)OC(C)(C)C,-6%,?,i,3%
CCCN1CNc2c(c(=O)[nH]c(=S)n2CCc2ccc(C)cc2)C1,5%,/,/,/
COc1ccc(-c2cn3c(C)c(C(=O)N4CCCc5ccccc54)sc3n2)cc1,20µM*,?,i,25µM*
CC(Sc1cnc2ccccc2n1)C(=O)O (configuration not stated),-2%,i,i,-4%
CCCCc1nn2c(C)c(-c3ccc(OCC)cc3)nc2s1,/,i,i,22µM*
CC(C)CC(=O)N1CCN(c2ccc([N+](=O)[O-])cc2Cl)CC1,?,i,i,13µM*
Cc1cccc(-n2c(SCc3cc(=O)n4ccsc4n3)nc3ccccc32)c1,11%,i,i,22µM*
CC(C)(C)OC(=O)CNC(=O)c1[nH]cnc1C(=O)NC1CCN(C(=O)OC(C)(C)C)CC1,-1%,?,i,4%
O=C(NCC1CCOCC1)c1ccc(-c2ccc(F)c(F)c2)c2ccoc12,9%,i,i,25µM*
O=C1c2ccccc2C(=O)C1c1ccc(O)cc1,1%,i,i,-11%[0.397 µM]
Cc1ccc(OCC(=O)NCCCNC(=O)c2cnccn2)cc1C,0%,i,i,-14%
O=C(NCc1ccc(C(=O)N2CCCC2)cc1)c1cccc(Br)c1,/,i,/,/
CCOC(=O)N1CCN(C(=O)C[C@H]2C[C@@]3(C(=O)OC)C(=C[C@H](C(C)C)O[C@@H]3C3CC3)N(CCC3=CCCCC3)C2=O)CC1,/,13µM*,/,/
Cc1cccc(/C(N)=N/OC(=O)c2ccc3c(c2)OCO3)c1,-72%,i,i,?
Cc1ccc(-c2ccccc2)n1-c1cccc(C(=O)O)c1,-11%,i,i,35µM*
O=C(C1CCCCC1)N1CCN=C1SCc1cccnc1,2%,i,i,?
CN1CCc2nc3sc(C(=O)Nc4ccccc4OC(F)(F)F)c(N)c3cc2C1,/,?,i,18µM*
CCC[C@H]1[C@@H](OC(=O)NCc2ccc(C)cc2)CC[C@@]23CCCN2C(=O)CCC[C@@H]13,/,i,/,/
O=C(NCc1ccccc1Cl)c1cnc2n(c1=O)CCS2,-2%,i,i,?
O=C(NC1CCC1)c1ccc(C#Cc2cccc(F)c2)cn1,/,i,/,/
CC(=O)c1sc(=S)n(Cc2ccccc2)c1C,0%,i,i,13µM*
SMILES,aSyn rescue,FUS yeast rescue,Abeta rescue,TDP-43 yeast inh
COc1ccc(C(=O)C(=O)N2CCC(c3ccccc3)CC2)cn1,16µM*,i,i,27%
Cc1ccc(-c2csc3nc[nH]c(=S)c23)cc1,9%,i,i,18µM*
Cc1cccn2c(=O)c3cc(C(=O)N4CCCC(C)C4)sc3nc12 (configuration not stated),6%,i,i,?
COc1cccc(NC(=O)COc2ccccc2C(=O)Nc2ccccc2)c1,1%,/,/,/
CC1=CC(=C(c2ccc(N)cc2)c2ccc(N)cc2)C=CC1=N,-55%,/,/,/
CCN(Cc1nc(-c2ccc(OC)c(OC)c2)no1)S(=O)(=O)c1ccc(OC)cc1,/,?,i,28%
CC1CCN(C2=NC(=O)/C(=C/c3ccccc3F)S2)CC1,8%,i,i,13µM*
COc1ccc([N+](=O)[O-])cc1NC(=O)CSCc1ccccc1,8%,i,i,13µM*
COc1ccc(-c2cc(C(=O)N3CCCc4ccccc43)no2)cc1,1%,/,i,10µM*

# Screens as filed in PubChem.
